# Only some compounds are listed: those with a hit (about 7.1% of all), similar ones and a draw of the others.
# MCF10A rereplic: induces DNA re-replication in MCF 10a normal breast cells. MCF 10A DNA re-replication, Hoechst nuclear intensity, 48 h. Potency, µM (titrated, usually from 46.1 µM), for inactives: top-dose activity, positive = re-replication, hits mostly activators. 350,000 tested, 2.9% active. AID 624296; note: potency is the fitted concentration of half-maximal effect; % of control where 0% means no effect; nearly all actives have a fitted effect of over 50% in size
# ATXN2 expr inh: ATXN2 expression inhibition. HEK-293 ATXN2-luciferase reporter, luminescence, 24 h. Potency, µM (highest dose often 57 µM), for the others: at the top dose activity change, negative = inhibition, most hits filed as inhibitors. 360,000 tested, 0.72% active; note: potency is the fitted concentration of half-maximal effect; % is set by controls: 0 for no effect and ±100 for the full control effect; nearly all actives have a fitted effect of over 55% in size
#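 ATXN2-luciferase reporter cells (luciferase flanked by upstream and downstream ATXN2 gene portions) were treated 24 h at 37 °C with compounds at up to 57 uM. SteadyGlo luminescence gave expression; GF-AFC fluorescence gave viability.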
# IL-1B inflam inh: blocks inflammasome-driven IL-1 beta release; activity change, % at 57.5 µM; 360,000 tested, 4.7% active; THP-1 LPS/ATP IL-1B secretion, AlphaLISA, 16 h; hits give low values; in the data active = activity change below about -50%; inconclusive = mostly about -30% to -49%; note: % is set by controls: 0 for no effect and ±100 for the full control effect
#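 Secreted IL-1B measured by AlphaLISA bead assay after 16 h compound exposure of THP-1 cells; compounds (final up to 57.5 uM) added 1 h before LPS (250 ng/mL) and ATP (1.25 mM) stimulation; lower signal means less secretion.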
# PINK1 modulator: changes PINK1 expression | PINK1 immunofluorescence, high-content cytometry, 24 h | Potency, µM (doses to about 76.6 µM), without a hit: top-dose activation (PINK1 increase), usual class: activators | 410,000 tested, 0.2% active; active = well fitted activation curve with a large enough effect; inconclusive = small, poorly fitted or top-dose-only effect; cell line not stated here; note: potency is the fitted concentration of half-maximal effect; % of control where 0% means no effect; nearly all actives have a fitted effect of over 65% in size
#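 Cells are seeded, rested 12 hours, then given compound at five concentrations or DMSO for 24 hours. After fixation, blocking and antibody staining, PINK1 amount and mitochondrial localization are scored; CCCP serves as control.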
# ATXN viability: reduces viability in counter-screen for ATXN expression inhibitors; AID 651635; Potency, µM (series often up to 56.7 µM), actives largely listed as cytotoxic; S2 cells (HEK-293 line with an ATXN2-luciferase reporter) viability, CellTiter-Fluor protease fluorescence, 24 h; 400,000 tested, 0.49% active; note: potency is the fitted concentration of half-maximal effect; nearly all actives have a fitted effect of over 40% in size
# SW480 rerep: induces DNA re-replication in SW480 colon adenocarcinoma cells; SW480 DNA re-replication, Hoechst DNA content imaging, 48 h; Potency, µM (titrated, usually from 46.1 µM), without a hit: top-dose re-replication activation, usual class: activators; 340,000 tested, 1.8% active; AID 624297; note: potency is the fitted concentration of half-maximal effect; % of control where 0% means no effect; nearly all actives have a fitted effect of over 55% in size
#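 Image-based DNA-content assay: after two days of treatment, nuclei were labelled with the DNA dye Hoechst and imaged, and hits were compounds raising the count of nuclei showing high fluorescence intensity.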
# * hit, by the source's call; i = inactive; ? = inconclusive; . = no result shown; ! = not active in a repeat; [ ] = dose if it differs, or a comment. Unless noted, calls come from the whole dose curve; as a rule, active = well fitted curve in the direction sought with a large enough effect; inconclusive = small, poorly fitted or top-dose-only effect, or another doubt; inactive = no such curve, though single readings can be large; an effect the other way counts as inactive or inconclusive.
SMILES,MCF10A rereplic,ATXN2 expr inh,IL-1B inflam inh,PINK1 modulator,ATXN viability,SW480 rerep
COCCCNCCCCOc1c(Cl)cc(C)cc1Br,19%,-39%,-18,0%,i,2%
CCOc1ccc2c(c1)c(N=O)c(O)n2C,12%,5%,-64*,1%,i,1%
CCCCCCOc1ccc(C(=O)O)cc1,6%,0%,4,0%,i,3%
O=C(NCCSc1c[nH]c2ccccc12)c1ccc(Br)o1,15%,-17%,-10,-1%,i,5%
CCOC(=O)c1ccc(N=c2sc(C(=O)OC)cc(=O)n2CCCN2CCOCC2)cc1,29%,?,-57*!,4%,?,20%
CCOC(=O)c1sc(Nc2ccc(Br)cc2)nc1C,?,-7%,-6,11%,i,-4%
CCN(CC)C(=O)C1=CC(c2ccc3c(c2)OCO3)=NS(=O)(=O)N1C,.,11%,.,-2%,i,.
O=C(NCC1CCCCC1)c1cc2ccccc2cc1O,18µM*,-18%,-88*,?,i,?
CCc1cc(/C(Cc2ccccn2)=N\Nc2ccccc2)c(O)cc1O,?,.,-76*,1%,i,38%
CCc1ccccc1NC(=O)Nc1cc(C(=O)NCc2ccc(OC)cc2)ccc1N1CCCC1,.,10%,.,?,i,.
CC(=O)N(Cc1ccc2c(c1)OCO2)Cc1cc2ccc(C)cc2nc1-c1cccc(C)c1,.,.,.,0%,i,.
N#CC(C#N)=NNc1ccc(S(=O)(=O)N2CCCCC2)cc1,26µM*,-13%,9,?,?,-2%
CN(C)CCCN(C(=O)c1ccc(S(=O)(=O)N2CCc3ccccc3C2)cc1)c1nc2ccc(F)cc2s1,4.6µM*,?,-98*,-1%,?,?
CCOc1ccc(NC(=O)c2cc3ccccc3cc2O)cc1,16µM*,.,-18,?,.,-15%
FC(F)Sc1ccc(N=C2NN=C(c3ccc4c(c3)OCCO4)CS2)cc1,?,.,-2,.,.,12µM*
O=C(NC1CCCCC1)c1ccc2c(c1)N(Cc1ccccc1Cl)C(=O)c1ccccc1S2,.,.,.,-1%,.,.
COc1cc2[nH]c(C(=O)Nc3ccc4c(c3)OCCO4)cc2c(OC)c1OC,-13%,1%,-91*,0%,?,-8%
Cc1oc(-c2cccs2)nc1CN1CCN(C2CCCC2)C(CCO)C1 (configuration not stated),21%,2%,2,2%,i,-2%
CCOC(=O)[C@H](CCc1ccccc1)N[C@@H](C)C(=O)N1Cc2cc(OC)c(OC)cc2C[C@H]1C(=O)O,.,11%,.,.,i,.
CN1CCN(S(=O)(=O)c2ccc(Sc3nnnn3-c3ccccc3)c([N+](=O)[O-])c2)CC1,6.5µM*,?,-74*,-1%,.,16µM*
CN=c1scc(-c2ccc(F)cc2)n1/N=C/c1ccc(O)c(O)c1,?,?,50,4%,?,15µM*
O=C(NNC(=O)c1ccccc1Cl)c1ccc2c(c1)OCCO2,-2%,.,-12,0%,?,-3%
CC(C)(C)c1ccc(C(=O)NCC2CCCN2S(=O)(=O)c2ccccc2)cc1 (configuration not stated),?,6%,-57*,6%,i,?

# Compound activity: PubChem BioAssay, National Center for Advancing Translational Sciences (NCATS)
